This excerpt belongs to a sample that is enriched for hits.
Integrin act MD = activates integrin-mediated alleviation for muscular dystrophy; alpha7betagal myoblasts, beta-gal FDG fluorescence, 48 h; Potency, µM (series often up to 38.3 µM), usual class: activators; 0.064% of 350,000 active; AID 624291; note: nearly all actives have a fitted effect of over 60% in size
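Alpha7betagal+/- myoblasts (passage 13) were plated 16-24 hr, then exposed to compounds (1:260 dilution of DMSO stock) for 48 hours at 37C. After MPER lysis, β-galactosidase reporter activity was read as FDG fluorescence (ex 480/em 540) after 30 minutes.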
ERG Ets-DNA blk = blocks human ERG Ets domain binding to DNA | fluorescence polarization, His-ERG Ets domain / labelled DNA | P11308 | Potency, µM (doses to about 76.9 µM), usual class: inhibitors | 0.028% of 370,000 active; active = well fitted inhibition curve with a large enough effect in the polarisation, with a control signal flat; inconclusive = small, poorly fitted or top-dose-only effect, or effect the other way, or a change in a side signal; inactive = no such curve, though single readings can be large or run the other way; the % refers to the polarisation;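 note: polarization taken with two DNA probes labelled with fluorescein and Texas red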
Target sequence (P11308 whole entry, looked up, the tested form may be a part): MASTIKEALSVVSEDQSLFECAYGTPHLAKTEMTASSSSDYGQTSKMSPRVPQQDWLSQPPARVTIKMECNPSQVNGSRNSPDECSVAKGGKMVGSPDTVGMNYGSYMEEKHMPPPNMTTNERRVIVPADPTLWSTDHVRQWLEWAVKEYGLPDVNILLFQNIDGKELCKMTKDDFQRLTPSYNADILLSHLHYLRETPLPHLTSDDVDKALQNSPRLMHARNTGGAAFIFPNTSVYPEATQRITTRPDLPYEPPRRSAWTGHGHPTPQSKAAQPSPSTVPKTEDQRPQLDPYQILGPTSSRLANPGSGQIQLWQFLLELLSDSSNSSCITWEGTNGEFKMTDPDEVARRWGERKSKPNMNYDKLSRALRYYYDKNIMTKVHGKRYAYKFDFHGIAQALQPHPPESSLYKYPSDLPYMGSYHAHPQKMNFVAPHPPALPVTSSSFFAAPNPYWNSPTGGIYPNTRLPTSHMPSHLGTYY
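His-tagged ERG Ets domain (1 uM in the protein solution; 300mM KCl, 50mM Tris-HCl, 1mM EDTA, 1mM DTT, pH 7.5) received compound, then a probe mix of 5 nM fluorescein-DNA and 100nM Texas-615-DNA. Fluorescence polarization was read for both dyes.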
RORg inh = blocks mouse ROR gamma transcriptional activity; P51450; Drosophila S2 Gal4-RORgamma UAS-luciferase reporter, 20 h; Potency, µM (highest dose often 53.6 µM), hits mostly inhibitors; 5.4% of 310,000 active; note: nearly all actives have a fitted effect of over 60% in size
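In this cell-based reporter format, copper sulfate (700 uM final) drives Gal4–ROR gamma fusion expression from a metallothionein promoter in Drosophila Schneider cells; compounds preincubated 1 hr, reporter read after 20 hr at ambient temperature.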
Giardia kill = kills Giardia lamblia | Giardia lamblia trophozoite viability | activity change, % at 7.66 µM, hits read low | 0.15% of 340,000 active; in the data active = activity change below about -80%; inconclusive = between about -30% and that limit;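 note: parasites exposed to compound for two days anaerobically before the ATP read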
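ATP-content bioluminescence gauges trophozoite survival. Cells (100/well) receive compound and incubate anaerobically for 48 hrs at 37 deg C; detection reagent follows for 15-30 min at room temperature.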
Gal4-VP16 FLuc = Gal4-VP16 reporter inhibition counter-screen. Drosophila S2 Gal4-VP16 UAS-luciferase, luminescence, 20 h. 3.5% of 310,000 active. Potency, µM (highest dose often 53.6 µM), actives largely listed as inhibitors;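 note: Gal4-VP16 expression switched on by copper sulfate through the metallothionein promoter; nearly all actives have a fitted effect of over 50% in size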
Large screens that a line does not name were inactive. Unless noted, calls come from the whole dose curve; as a rule, active = well fitted curve in the direction sought with a large enough effect; inconclusive = small, poorly fitted or top-dose-only effect, or another doubt; inactive = no such curve, though single readings can be large; an effect the other way counts as inactive or inconclusive.

CCOC(=O)c1c(NC(=O)C(NCCN(C)C)c2ccccc2)sc2c1CCCC2 (centres undefined)	RORg inh 3.5µM, Gal4-VP16 FLuc 11µM
CCCC(=O)Nc1cc(C(F)(F)F)ccc1N1CCOCC1	none
COc1ccc(S(=O)(=O)NC(C)C(=O)Nc2ccc3c(c2)OCCO3)cc1OC (centres undefined)	none
COc1cc(NC(=S)NC(=O)c2cc(C)cc(C)c2)ccc1NC(=O)c1cccs1	RORg inh 2µM, Gal4-VP16 FLuc 1.78µM
CCC(C)c1ccc(OCCn2cc(/C=N/NC(=O)CSc3nnc(C)s3)c3ccccc32)cc1 (centres undefined)	RORg inh inconclusive, Gal4-VP16 FLuc 22µM
Cc1cc(C)cc(NC(=O)c2ccc3oc(=O)c(S(=O)(=O)c4ccc(F)cc4)cc3c2)c1	none (no result: Integrin act MD, RORg inh, Giardia kill, Gal4-VP16 FLuc)
COc1cc(C(=O)Nc2nc(C)c(Cc3ccc4c(c3)OCO4)s2)cc(OC)c1OC	RORg inh 7.94µM, Gal4-VP16 FLuc inconclusive
CCCCc1ccc(NC(=S)N2CCC(O)CC2)cc1	none
CSc1ccc(/C=N/NC(=O)c2cccc(O)c2)cc1	Gal4-VP16 FLuc 2.2µM
CCn1c(-c2ccc(C(C)(C)C)cc2)n[nH]c1=S	RORg inh inconclusive, Gal4-VP16 FLuc 3.2µM
O=C1OCCC1Sc1nnc(-c2ccc(Cl)cc2Cl)o1 (centres undefined)	RORg inh 7.9µM, Gal4-VP16 FLuc inconclusive
Cc1ccc(/C=N/Nc2nc(Cl)c(Cl)cc2Cl)s1	RORg inh 11µM, Gal4-VP16 FLuc inconclusive
CCN1CCN(C(=S)NC(C)c2ccccc2)CC1 (centres undefined)	none
Fc1ccc(NC(=S)N2N=CCC2c2ccccc2)cc1 (centres undefined)	RORg inh 3.55µM, Gal4-VP16 FLuc 7.94µM
O=C(NCCc1ccccc1)c1ccc(S(=O)(=O)N2CCCCC2)cc1	none (no result: ERG Ets-DNA blk, RORg inh, Giardia kill, Gal4-VP16 FLuc)
NC(=S)N/N=C/c1cc([N+](=O)[O-])ccc1OCCOc1ccccc1	none
COc1ccc(C(=O)CSc2ccc(-c3ccccc3)nn2)cc1	none
CCOc1cccc(/C=C/c2ccc3cccc(O)c3n2)c1OC	RORg inh 2.82µM, Gal4-VP16 FLuc 12.6µM
O=C(NCCc1ccc(Cl)cc1)c1ccc(=O)[nH]c1	none
O=C(NC(=S)NCc1ccccc1)c1ccccc1F	RORg inh 10µM, Gal4-VP16 FLuc inconclusive
CCOc1ccc(CNC(=O)C2CCCN(S(=O)(=O)c3ccc4c(ccn4C)c3)C2)cc1 (centres undefined)	none (no result: Integrin act MD, RORg inh, Giardia kill, Gal4-VP16 FLuc)
COc1ccc(C(=O)Cn2cnc3ccccc3c2=O)c(OC)c1	RORg inh 4.5µM, Gal4-VP16 FLuc 8.9µM
Cc1ccc(C)c(NC(=S)N2CCN(S(C)(=O)=O)CC2)c1	none
S=C(NNC(=S)Nc1ccc(Cl)cc1)NNc1ccccc1	none (no result: ERG Ets-DNA blk, RORg inh, Giardia kill, Gal4-VP16 FLuc)
CC(=O)NC12CC3CC(C1)CC(C(=O)OCC(=O)c1ccc4c(c1)OCCO4)(C3)C2	RORg inh 14µM, Gal4-VP16 FLuc inconclusive
CC(C)(C)c1cc(/C=N/O)cc(C(C)(C)C)c1O	none
COc1ccc(Cn2c(C)ccc2C)cc1	none
Cc1ccc[n+](CC(=O)Nc2cc(C(F)(F)F)ccc2Cl)c1	none (no result: ERG Ets-DNA blk)
Cc1ccc(S(=O)(=O)N2CCC(C(=O)OC(C)C(=O)N(C)c3ccccc3)CC2)cc1C (centres undefined)	none (no result: RORg inh, Gal4-VP16 FLuc)
COc1ccccc1C(=O)CC(=O)c1ccccc1	RORg inh 10µM
C=CCOc1ccc(C(=O)Nc2ncn[nH]2)cc1	Integrin act MD inconclusive, RORg inh 11µM
Cn1c(C(=O)N2CCN(C(=O)c3ccco3)CC2)cc2c(=O)n3ccccc3nc21	Gal4-VP16 FLuc 14µM
Cc1nc2cc(-c3cccc(F)c3)nn2c(C)c1CCC(=O)NC(C)CCc1ccco1 (centres undefined)	RORg inh 11µM
CN(C)C=NC(=O)c1cc2c(n(-c3ccccc3)c1=O)CC(C)(C)CC2=O	none (no result: Integrin act MD, RORg inh, Giardia kill, Gal4-VP16 FLuc)
CC(CNC(=O)Cn1ncc2c3ccccc3n(Cc3cccc(Cl)c3)c2c1=O)c1ccccc1 (centres undefined)	none (no result: Integrin act MD, RORg inh, Giardia kill, Gal4-VP16 FLuc)
CCOc1ccccc1NC(=O)c1ccc2c(c1)C(=O)N(CC)C2=O	none
NC(=O)C1CCN(CC(=O)c2c[nH]c3ccc(F)cc23)CC1	Gal4-VP16 FLuc 16µM
Cc1cc(C)c(NC(=S)N(CCN(C)C)Cc2cccs2)c(C)c1	Integrin act MD inconclusive
CCOC(=O)C(C)Sc1nc2c(c(-c3cccs3)c1C#N)CCC2 (centres undefined)	RORg inh inconclusive, Gal4-VP16 FLuc 25µM
S=c1[nH]nc(-c2ccccc2)n1Cc1ccccc1	RORg inh 2.51µM, Gal4-VP16 FLuc 14.1µM
CCCCC(=O)NC(=S)Nc1cccc(NC(=O)c2ccccc2)c1	RORg inh 2.2µM, Gal4-VP16 FLuc 7.9µM
N#C/C(=C\c1cccc([N+](=O)[O-])c1)C(=O)NCc1ccc(Cl)cc1	RORg inh inconclusive, Gal4-VP16 FLuc 17.8µM
CC1=NN(C(N)=S)C(=O)C1N=Nc1ccccc1Cl (centres undefined)	RORg inh 0.63µM, Giardia kill inconclusive, Gal4-VP16 FLuc 1µM
COc1ccc2nc(NC(=O)CSc3ccccc3)sc2c1	RORg inh 1.6µM
CO[C@@H]1COC(=O)[C@H]2CCCN2C(=O)C/C=C\[C@@H](C)[C@H](OC)COC(=O)[C@H]2CCCN2C(=O)C/C=C\[C@H]1C	none (no result: Integrin act MD, ERG Ets-DNA blk, Giardia kill)
CCCOc1ccc(C(=O)NC2CCSc3ccccc32)cc1 (centres undefined)	none
CCN(CC(=O)Nc1cc(C)nn1-c1nc(C)cc(C)n1)Cc1ccccc1	RORg inh 1.4µM, Gal4-VP16 FLuc 6.3µM
C[C@H](NC(=O)c1nc[nH]c1C(=O)N[C@H](C)c1ccccc1)C(=O)OC(C)(C)C	RORg inh inconclusive, Gal4-VP16 FLuc inconclusive
CC(C)NC(=S)N/N=C1\CCCc2ccccc21	RORg inh 1.6µM, Gal4-VP16 FLuc 4µM
CCOC(=O)N1CCC(N(CCOC)C(=S)Nc2cccc(SC)c2)CC1	Integrin act MD inconclusive, RORg inh 20µM
CN(/N=C\c1ccc(O)c(O)c1)c1nc(-c2ccccc2)cc(-c2ccccc2)n1	ERG Ets-DNA blk inconclusive, RORg inh 2.5µM, Gal4-VP16 FLuc 3.2µM
O=C(CSc1nnc(SCc2ccccc2)s1)NNC(=S)Nc1ccccc1	RORg inh 14.1µM, Gal4-VP16 FLuc 12.6µM
O=C(Nc1nnc(-c2ccc(Cl)s2)o1)C1CCCCC1	none (no result: RORg inh, Gal4-VP16 FLuc)
CC(=O)Nc1ccc2nc(NC(=O)c3ccco3)sc2c1	RORg inh inconclusive

Screening data: PubChem, National Center for Advancing Translational Sciences (NCATS)
